# Test results: ChEMBL document CHEMBL3988442, “University of Dundee, Small-Polar-MMV Screening Library” (2021)
# Screen size: about 69,000 compounds; about 950 (1.4%) showed an effect of 50% or more. The full list was thinned out, with strong results kept by preference.
# Tested on: Mycobacterium tuberculosis
# Assay: Cornell M. t heat shock assay; further: in the data most compounds retested in dose-response had high values
# Format: functional, organism-based
# Set-up: dose or concentration left out as unconfirmed
row,Structure (SMILES),Percent Effect
1,O=C(NC1CCCC1)c1nc2c(o1)CN(CCO)C2,51.46%
2,COc1cc(CNCC(O)c2ccccc2)cc2c1OCO2.Cl (stereo unspecified),-7.292%
3,CCc1cn[nH]c1C1CCN(c2cc(C)c3cccc(OC)c3n2)CC1,85.21%
4,O=C(c1ccco1)N1CCC(n2nc(-c3ccco3)ccc2=O)CC1,18.57%
5,O=C(O)C(F)(F)F.O=C1COC2(CCN(c3ccccn3)CC2)CN1,64.38%
6,COc1ccc(O[C@H]2COCCN(Cc3c[nH]c4ccccc34)C2)cc1,47.94%
7,CC(=O)Nc1ccc(CN2C[C@H]3CC[C@@H]2CN(c2ncccn2)C3)cc1,8.779%
8,COCCC(C)NS(=O)(=O)c1ccc(C)c(N(C)C)c1 (stereo unspecified),1.91%
9,CCN(CC)Cc1cn2c(n1)CN(C(=O)Cc1ccsc1)CC2.O=C(O)C(F)(F)F,-4.189%
10,Cc1[nH]c2ccccc2c1-c1ccnc(N[C@@H](C)CO)n1,-31.62%
11,CC(C)Cc1nc(-c2ccnc(N3CCNCC3)n2)no1.Cl.Cl,-11.54%
12,CCN(CC)c1ccc2ccc(C(=O)O)cn12,4.754%
13,Cc1ncc(CN2CCCN(Cc3noc(C4CC4)n3)CC2)s1,6.148%
14,c1ccc(-c2nc(SCc3nnc(C4CC4)o3)n[nH]2)nc1,78.14%
15,CC(=O)Nc1cc(C2CC2)nn1-c1nc(C)c(C)c(=O)[nH]1,27.84%
16,Cc1[nH]c2ccccc2c1CCNc1ncnc2c1CCNCC2,1.152%
17,CCN1CCC2(CC1)CC(NC(=O)c1csnn1)c1ccccc1O2.O=C(O)C(F)(F)F (stereo unspecified),54.1%
18,c1ccc2c(CC3CN(Cc4nccs4)CCO3)cccc2c1 (stereo unspecified),-8.986%
19,Cc1nn(C)c2nc(-c3ccccn3)nc(NCCCOC(C)C)c12,98.39%
20,Cc1cnc(CN(C)C2CCN(Cc3nc4ccccc4o3)C2)o1 (stereo unspecified),-16.63%
21,Cc1cnn(CC2CCCCN2CC(=O)Nc2nc(C)cs2)c1 (stereo unspecified),74.94%
22,Cc1sc(NC(=O)CN(C)CCOc2cccc(F)c2)c(C)c1C,3.214%
23,O=C(c1nn(-c2ccccc2F)cc1O)N1CCCCC1,22.71%

row,Structure (SMILES),Percent Effect
1,CN(C)[C@@H]1CCN(C(=O)Cc2cccs2)[C@H]1Cc1ccncc1.O=C(O)C(F)(F)F.O=C(O)C(F)(F)F,-5.714%
2,CNC(=O)CN1CCOCC12CCN(Cc1ccncc1)CC2.O=C(O)C(F)(F)F.O=C(O)C(F)(F)F,-37.23%
3,O=C(CS(=O)(=O)c1ccc(Cl)cc1)NC1CCCc2ccccc21 (stereo unspecified),17.58%
4,C1CC(CN2CCc3c(nnn3CC3CC3)C2COCC2CC2)C1.O=C(O)C(F)(F)F (stereo unspecified),-20.7%
5,Cn1cc(CNC2CCCOc3c(Cl)cccc32)cn1 (stereo unspecified),12.93%
6,CC(=O)N1CCN(Cc2nccs2)CC2(CC(=O)N(C)C2)C1.O=C(O)C(F)(F)F (stereo unspecified),-21.46%
7,CCc1[nH]c2c(CNc3cncc(C(=O)OC)n3)cc(C)cc2c1C,0.7071%
8,O=C1NCC2(CCCN(C(=O)CCn3cnc4ccccc43)CC2)O1 (stereo unspecified),-31.86%
9,O=C(O)C(F)(F)F.c1coc(CN2CCCn3c(nnc3Cn3cccn3)C2)c1,-27.42%
10,O=C(O)C(F)(F)F.O=C(c1cccc(F)c1)N1CCC2(CC1)CC(N1CCOCC1)C2,-0.407%
11,CNC(=O)CN1CCC2(CCCN(CC3CCOC3)C2)CC1.O=C(O)C(F)(F)F.O=C(O)C(F)(F)F (stereo unspecified),3.829%
12,CCOCCNC1(c2ccc(Cl)cc2)CCOCC1,12.33%
13,O=C(Cc1ccsc1)N1CCC(n2nc(-c3ccco3)ccc2=O)CC1,50.48%
14,Cc1noc(C)c1C(=O)N1C[C@H]2CC[C@@H]1CN(c1cnccn1)C2,-7.98%
15,CN1CCCCC1c1ncc2c(n1)CCN(Cc1ccc(Cl)c(F)c1)C2 (stereo unspecified),103.7%
16,Cc1ccccc1N1CCN(c2nc(N(C)C)nc3c2CCNC3)CC1,99.74%
17,O=C(O)C(F)(F)F.O=C(c1cnccn1)N1C[C@@H](OCc2cccnc2)[C@H]2OCCC[C@H]21,-23.96%
18,Cc1noc(NC(=O)c2cccc(Br)c2)n1,106.8%
19,COc1ncc(NCc2ccsc2)cc1C(N)=O,-17.59%
20,CC(=O)N1CCC2(CC1)COCCN2Cc1ccc(F)cc1.O=C(O)C(F)(F)F,-4.953%
21,O=C(O)c1cc(/C=C/c2ccc3ccccc3c2)ncn1,55.05%
22,Cc1nc(CN(C)C2CCN(Cc3nc4ccccc4s3)C2)no1 (stereo unspecified),-21.16%
23,CC(CCSc1ccccc1)N1CCN(C(=O)c2ccccc2O)CC1 (stereo unspecified),35.88%

row,Structure (SMILES),Percent Effect
1,CC(C)c1nc(CN2CCC(CO)CC2)cs1,17.89%
2,O=C(O)C(F)(F)F.O=C(O)C(F)(F)F.c1cncc(CN2CCc3ncnc(C4CCOC4)c3CC2)c1 (stereo unspecified),-9.628%
3,O=C(NCC1CCCCC1)N1C[C@H]2C[C@H](C(=O)N3CCCC3)[C@@H](C1)O2,-29.22%
4,COCCNC(=O)[C@H]1CO[C@H]2CCN(Cc3cccs3)C[C@H]2C1,78.89%
5,COCC1CN(C(=O)Cc2cccs2)Cc2nnn(CC3CC3)c21 (stereo unspecified),-31.31%
6,Cc1ccccc1C1CCN(CCn2cc(-c3nccs3)nn2)C1 (stereo unspecified),59.14%
7,O=C(NCC(=O)N1CC2(CCCC2)c2c(F)cccc21)C1CC1,55.94%
8,CCc1cc(NC2CCOCC2)n2nc(C)c(C)c2n1,-7.332%
9,Cc1cc(NCCc2nc(C)c[nH]2)nc(-c2ccccc2O)n1,7.352%
10,Cc1cnc(NC(=O)c2csc(NCC(C)C)n2)s1,103.8%
11,Cc1nc(NC2CC2)c2c(n1)c(C)nn2C,-10.52%
12,CC(C)c1cc(=O)[nH]c(-n2nc(C3CC3)cc2N)n1,103%
13,O=C(NC[C@]12COC[C@H]1CN(C1CCOCC1)C2)c1ccco1.O=C(O)C(F)(F)F,-7.738%
14,CC(=O)N1CCC[C@@H](NCc2cccc(F)c2)[C@@H]1c1ccc(C)s1.Cl,4.639%
15,COc1ccccc1CNC(Cc1cccs1)c1nc(C)c(C)s1.Cl (stereo unspecified),6.532%
16,Cc1c(NCc2cccc(C#N)c2)cccc1S(=O)(=O)NC1CC1,50.22%
17,COc1ccc(NC(=O)Cn2nc(C)c(C)cc2=O)cc1OC,2.159%
18,Cc1ccc(CN(CCCN2CCOCC2)Cc2cnc(C)n2C)o1.O=C(O)CC(O)(CC(=O)O)C(=O)O,-5.16%
19,CCOCC(O)CN1CCN(C(=O)Cc2ccc(C)cc2)CC1 (stereo unspecified),-41.68%
20,CCCc1nc(CN2CCCC(Cn3cncn3)C2)no1 (stereo unspecified),-9.9%
21,c1ccc(-c2cnc(CN3CCCC3Cn3cccn3)o2)cc1 (stereo unspecified),7.104%
22,CC(C)n1cc(C(=O)NC2CCS(=O)(=O)C2)c2ccccc2c1=O (stereo unspecified),-0.4948%
23,Cn1ccc(NC(=O)CN2C[C@H]3CC[C@@H]2CN(Cc2ccccn2)C3)n1,-21.74%

row,Structure (SMILES),Percent Effect
1,Cc1cncc(C(=O)N2C[C@H]3CCC[C@@]3(COc3ccccn3)C2)c1.O=C(O)C(F)(F)F.O=C(O)C(F)(F)F,-23.58%
2,Cn1cc(C(=O)N2CC[C@@H]3[C@@H]2CCN3Cc2cccnc2)cn1.O=C(O)C(F)(F)F.O=C(O)C(F)(F)F,-1.797%
3,Cl.NC(=O)C1CN(c2ccc(F)cc2)CCN1 (stereo unspecified),7.399%
4,O=C(O)C(F)(F)F.O=C(O)C(F)(F)F.O=C(O)C(F)(F)F.O=C1C[C@H]2[C@@H](CCN2Cc2ccccn2)N1CCN1CCOCC1,-15.17%
5,O=C(O)C(F)(F)F.O=C(O)C(F)(F)F.O=C1COC2(CCN(CC3CCOCC3)CC2)CN1Cc1ccccn1,-24.93%
6,O=C(CCc1cc(O)no1)N1CCC(Cc2ccc(F)cc2)CC1,4.65%
7,NC(=O)N1CCC2(CC1)CN(Cc1cccnc1)C(=O)CO2.O=C(O)C(F)(F)F,-31.58%
8,Cn1cc(CN2C[C@@H]3COC[C@]3(CNC(=O)c3ccccc3)C2)cn1.O=C(O)C(F)(F)F,-17.03%
9,Cc1cc(C[C@@H]2COC[C@H]2NCc2ccc(C(C)C)cc2)on1.O=C(O)CC(O)(CC(=O)O)C(=O)O,9.353%
10,O=C(O)C(F)(F)F.O=C(O)C(F)(F)F.c1cnc(N2CC3(CCN(Cc4cccnc4)C3)C2)nc1,-26.88%
11,CC(C)(C)C(=O)NC(c1nccs1)C1CCN(CC2CCCCC2)CC1.Cl (stereo unspecified),4.524%
12,CN(C)C(=O)N1C[C@@H]2CC[C@H](C1)N(Cc1nnc(-c3ccccc3)o1)C2,16.99%
13,O=C(CSc1nnc(N2CCNCC2)s1)Nc1ccccc1.O=C(O)C(F)(F)F,-1.012%
14,CCc1noc(CS(=O)(=O)Cc2nc(Cc3ccccc3)no2)n1,-8.996%
15,CC(C)NC(=O)[C@H]1C[C@@H]2CN(C(=O)NCCc3ccccc3)C[C@H]1O2,-3.811%
16,Cc1ccc(C(CCNCCCN(C)C)C2CCOC(C)(C)C2)cc1.O=C(O)C(=O)O (stereo unspecified),-7.6%
17,CC(OCC1CC1)C(=O)Nc1ccn(Cc2ccccc2)n1 (stereo unspecified),-11.4%
18,COc1cccc(-c2nc(CNCCn3cccn3)cs2)c1,90.69%
19,CCNc1ncc2c(n1)CN(c1cccc(OC)c1)C2=O,4.456%
20,CCc1nnc(CSc2ccccn2)o1,0.1559%
21,Cl.Clc1ccccc1CN1CCc2nc(C3CCCCN3)ncc2C1 (stereo unspecified),12.35%
22,CCSCCn1cc(-c2nccs2)nn1,12.13%
